Source: PubChem BioAssay
Shown are actives, neighbours in structure and some others; about 3.8% of the full set was active somewhere.
Mot1-301 SUMO – yeast Mot1-301 growth rescue at high temperature, primary screen, SUMOylation pathway inhibitor project, S. cerevisiae, ATP luminescence, 38.5C; S. cerevisiae Mot1-301 growth rescue; percent above DMSO median, 100 means doubled; growth rescue, % at 18.8 µM; 320,000 tested, 1% active;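 active = every valid replicate shows activation above 250% relative to neutral control wells; inactive = the rest, any valid replicate at or below 250%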;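 also: OY570 slx delta 5 strain wells were the positive control but not used for scaling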
FAS TE block – FAS thioesterase domain inhibitors, primary screen, biochemical, fluorescence intensity, uHTS. Fatty acid synthase (Homo sapiens), P49327. recombinant FAS-TE, OMFH fluorogenic substrate, fluorescence endpoint. inhibition, % at 15 µM. 360,000 tested, 0.67% active. AID 602261, 2012;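 active = compounds whose normalised, plate-corrected inhibition of enzyme fluorescence in the single-dose primary screen is 50% or more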;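 also: 0% = DMSO with enzyme and 100% = substrate without enzyme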
aDG glyco up – activators of alpha-DG glycosylation, primary screen, uHTS, Pro5-aDG cells, AlphaScreen; alpha-DG glycosylation AlphaScreen (IIH6); 0% Pro5, 100% B10-LARGE cell signal; activation, % at 10 µM; 360,000 tested, 0.22% active;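 active = activation of at least 8% versus controls, or a plate z-score of at least 8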;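 also: Pro5 are CHO cells carrying HIG-tagged alpha-DG that lacks glycosylation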
Yeast superoxide – reduction of superoxide in aged yeast, primary screen, HTS. S. cerevisiae aged cells, superoxide DHE fluorescence; active compounds read low. superoxide response (% of plate mean), % at 10 µM. 330,000 tested, 0.18% active. AID 2690, 2010;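 active = superoxide response under a set limit, about three screen SD below normal, cut at about 65% in these data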;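 also: yeast aged for seven days with compound at 30 °C before DHE staining; 100% = average MFI of all compound-treated wells on the plate with controls excluded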
MPTP block – mitochondrial permeability transition pore inhibitors, primary screen, biochemical, isolated mouse mitochondria, absorbance; 360,000 tested, 1.4% active; AID 602449, 2012; inhibition, % at 10 µM; Ca2+ swelling absorbance, 30 min;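 active = inhibition of 50% or more, scaled per plate between neutral and stimulator controls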;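 also: 0% = DMSO wells given calcium and 100% = 1 mM EGTA wells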
Cardio protect – cardioprotection against H2O2-induced cell death, primary screen, uHTS, H9c2 cells, ATPLite luminescence; H9c2 cardiomyocytes, H2O2 injury protection, 2 h; protection from H2O2 cell death, % at 20 µM; 360,000 tested, 0.63% active;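 active = compounds giving at least 50% protection of heart cells from peroxide-induced death in the single-dose screen, raw or plate-pattern-corrected value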;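 also: 0% = DMSO wells with peroxide and 100% = DMSO wells without peroxide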
MPTP counter – fluorescence retest of MPTP screen hits in isolated mitochondria, single concentration; shares compounds with MPTP block; membrane potential, Rhodamine 123 fluorescence; inhibition, % at 10 µM; 5,000 tested, 78% active; AID 624504, 2012; in the data active = inhibition above about 22%;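 also: 0% = DMSO vehicle and 100% = positive control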
MPTP abs DR – mitochondrial permeability transition pore inhibitors, dose response, biochemical, absorbance, uHTS hits; shares compounds with MPTP block; isolated mitochondria swelling; IC50, µM; 780 tested, 58% active; AID 651561, 2012; in the data active = IC50 below about 20 µM
MPTP counter DR – fluorescent counter-screen in isolated mitochondria, dose response, counter-screen for MPTP inhibitor project, biochemical, fluorescence, uHTS hits; shares compounds with MPTP block; isolated mitochondria counterscreen, fluorescence read-out; IC50, µM; 780 tested, 49% active; AID 651564, 2012; in the data active = IC50 below about 80 µM
Active calls of the source: *; i = inactive; · = no result given.

SMILES	Mot1-301 SUMO	FAS TE block	aDG glyco up	Yeast superoxide	MPTP block	Cardio protect	MPTP counter	others
NC(=O)NC(=O)C(c1ccccc1)N1CCN(S(=O)(=O)Cc2ccccc2)CC1 (stereo not given)	8.4	-7.4	0.3	72.2	2.0	0.6	·
Cc1cccc(CSC(Nc2ccc(F)cc2)=C(C#N)C#N)c1	-8.9	12.0	1.4	100.3	97.0*	-14.3	93.2*
CC1(C(=O)NS(=O)(=O)c2ccc(Br)cc2)CCN1C(=O)C/C=C/c1ccccc1 (stereo not given)	·	-2.5	-0.2	·	-1.1	1.0	·
Cc1ccc(NC(=O)C2CCN(S(=O)(=O)c3cc([N+](=O)[O-])ccc3Cl)CC2)nc1	29.1	12.7	1.9	122.2	81.0*	-3.5	80.4*
O=C1c2ccccc2NC(c2ccc(-c3ccc(F)cc3)o2)N1O (stereo not given)	13.3	-3.2	0.9	69.2	0.5	3.0	·
N#Cc1cc(C(=O)c2cc(Br)ccc2O)cn(C2CCCCC2)c1=O	-17.4	9.5	0.3	89.6	93.5*	-12.9	81.6*
S=C(Nc1cccc(Cl)c1)Nc1cccc2cnccc12	20.1	7.7	5.2	82.3	96.8*	4.2	99.3*
CCCN1C(=O)/C(=C/c2ccc(C)s2)NC1=S	-29.0	2.8	0.1	100.3	3.1	-5.1	·
c1ccc(CCNc2ncnc3sccc23)nc1	106.8	-3.2	0.4	98.1	60.6*	-14.8	16.2	MPTP abs DR=i;MPTP counter DR=52.5*
CSc1cccc(NC(=O)/C=C/c2ccc(Cl)cc2)c1	5.0	28.4	0.5	105.4	90.3*	-13.5	90.0*
COc1ccc(CNC(=O)CN(c2ccccc2OC)S(=O)(=O)c2cccs2)cc1	7.4	4.3	0.4	105.1	-0.5	7.9	·
CC(=O)c1ccc(NC(=S)NC2CCCC(C)C2C)cc1 (stereo not given)	-1.6	11.7	0.0	105.4	71.1*	-16.0	75.5*
c1csc(CCNc2ncnc3sc4c(c23)CCC4)c1	-11.7	20.7	1.4	98.0	102.4*	-12.5	102.1*
COCCNc1nc2c(c(=O)n(C)c(=O)n2C)n1Cc1cccc(C(F)(F)F)c1	-16.6	-1.3	2.3	95.2	82.3*	-31.0	70.6*
CCCC(C)NC(=O)COc1ccc(Sc2ccc(OCC(=O)NC(C)CCC)cc2)cc1 (stereo not given)	·	1.4	3.4	93.1	78.3*	-19.4	34.0*
O=C1N=C(N2CCOCC2)SC1=Cc1ccco1	·	-6.7	0.4	·	-1.1	-0.2	·
COc1ccc(CN2C(=O)CS/C2=N/N=C/c2cccs2)cc1	-8.9	34.0	0.2	81.2	81.9*	-16.8	62.1*
CC1(C(=O)NS(=O)(=O)c2ccc(F)cc2F)CCN1C(=O)CC1CCCCC1 (stereo not given)	·	-8.2	-0.1	·	-1.2	0.8	·
CCN(c1ccccc1)S(=O)(=O)c1cc(NC(=O)Nc2ccccc2C#N)ccc1Cl	12.0	16.3	0.6	90.2	96.3*	-3.8	94.9*
O=C(Nc1ccccc1)Nc1cccc2ccccc12	-26.9	0.1	0.3	100.6	70.6*	-3.5	75.2*
Cn1c(=O)c2[nH]c(N3CCN(c4ccccn4)CC3)nc2n(C)c1=O	6.5	·	·	100.4	·	·	·
O=[N+]([O-])c1ccc(N/N=C/c2sc(N3CCOCC3)nc2-c2ccccc2)c(S(=O)(=O)Nc2ccc(Cl)cc2)c1	·	25.3	-0.8	·	86.5*	-19.2	76.0*
CC(=O)c1cccc(NC(=S)NC2CCCCCCC2)c1	1.2	13.9	0.1	129.1	50.3*	4.1	99.2*
COc1ccccc1-c1sc2ccccc2c1-c1ccc(OCCN2CCOCC2)cc1	·	19.4	-0.4	94.8	-0.7	-14.1	·
C/C(=N\NC(=O)c1cccc(N/N=C(\C)c2ccccc2)c1)c1ccccc1	-24.1	3.8	-0.2	93.6	-0.7	14.1	·
SMILES	Mot1-301 SUMO	FAS TE block	aDG glyco up	Yeast superoxide	MPTP block	Cardio protect	MPTP counter	others
Cc1oc(C(C)(C)C)cc1C(=O)NCc1ccc2c(c1)OCO2	8.0	12.3	0.2	96.2	63.1*	-4.1	28.3*
N#CC1=C(N)N2C(=C(C#N)C1c1cccc(Br)c1)Nc1ccccc12 (stereo not given)	-4.2	-1.0	0.2	105.7	85.5*	-10.6	55.1*
Cc1cc(NS(=O)(=O)c2ccc(NC(=O)c3cnc(Cl)c(Cl)c3)cc2)nc(C)n1	-1.3	-4.0	-0.1	86.0	-0.5	-4.4	·
Cc1ccc(C2(c3ccc(C)cc3)CC2C(=O)Nc2ccc([N+](=O)[O-])cc2O)cc1 (stereo not given)	-8.2	-14.9	-0.5	91.8	82.3*	-16.8	46.8*
CCOc1ccc(S(=O)(=O)NCCC(=O)N(C)Cc2ccc(C)o2)cc1	-14.8	-4.6	0.1	103.3	-0.9	4.0	·
Cc1ccc(/C(=N/Nc2nc3ccccc3s2)C2=C(O)c3ccccc3C2=O)cc1	·	31.1	-0.6	109.7	89.6*	-6.7	70.6*
O=C(Nc1ccc(Cl)c(Cl)c1)Nc1cc(S(=O)(=O)N2CCOCC2)ccc1N1CCCC1	-9.9	26.1	-0.1	98.8	93.5*	-15.8	68.0*
COc1ccc(-c2cc(C(F)(F)F)c(C#N)c(SCC(=O)Nc3ccc(C)cc3)n2)cc1	167.1	-11.2	0.3	96.5	5.8	13.2	·
COc1cc(/C=C2\SC(=O)N(CCN)C2=O)ccc1OS(=O)(=O)c1cc(C)ccc1C	·	-33.0	0.0	·	81.9*	-17.4	-23.5	MPTP abs DR=7.45*;MPTP counter DR=29.1*
S=C(NCCSCc1ccc(Cl)cc1Cl)Nc1ccccc1	-8.3	25.7	0.5	100.9	96.9*	-32.7	105.0*
CSc1nc(N)nc(SCC(=O)Nc2cccc(F)c2)c1C#N	-17.9	39.6	0.9	104.7	92.9*	-18.0	87.5*
COc1ccccc1NC(=O)COc1ccc(Br)cc1CO	-0.9	0.6	0.0	110.8	1.8	8.0	·
Nc1nc2n(n1)C(c1cccs1)CC(c1ccc(F)cc1)N2 (stereo not given)	12.7	-10.2	-0.2	102.5	-1.6	3.5	·
